Most compounds without a hit are left out; they make up all but 12% or so of the library.
BAZ2B block = BAZ2B (human) inhibition | Q9UIF8 | AlphaScreen BAZ2B-H3K14Ac peptide displacement | Potency, µM (top dose mostly 114 µM), without a hit: top-dose activity change, negative = inhibition, usual class: inhibitors | 360,000 compounds, 4.4% hits; also: potency is read from the fitted curve at half-maximal effect; % is scaled to controls: 0 for no effect and ±100 for the full control effect; nearly all actives have a fitted effect of over 60% in size
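Compounds, titrated to a top concentration of 110 uM, were incubated 30 min at room temperature with preformed BAZ2B/acetyl-K14 H3 peptide complex (50 nM each). Proximity signal was measured by AlphaScreen after 20 min with beads.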
JMJD2A Tudor = JMJD2A Tudor domain (human) inhibition; 390,000 compounds, 4.4% hits; Potency, µM (series often up to 114 µM), for the others: at the highest dose activity change, negative = inhibition, most hits filed as inhibitors; AID 504339; AlphaScreen JMJD2A-Tudor / H3K4me3 peptide binding; also: potency is read from the fitted curve at half-maximal effect; % is scaled to controls: 0 for no effect and ±100 for the full control effect; nearly all actives have a fitted effect of over 50% in size
PI5P4Ka inh = PI5P4K alpha (human) kinase inhibition | P48426 | PI5P4Kalpha enzyme, ADP-Glo luminescence, 60 min; stronger effect = lower value | max response, % | 330,000 compounds, 1.2% hits | AID 652105; active = max response of -50% or lower; inconclusive = between -30% and -50%; inactive = -30% or higher; also: value at the top dose of about 77 µM; % is scaled to controls: 0 for no effect and ±100 for the full control effect
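Controls without substrate or without enzyme flank wells where PI5P4Kalpha converts substrate using 5 microM ATP (final). Incubation lasts 60 minutes at room temperature; ADP formed is read by ADP-Glo luminescence.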
PLK1 PBD inh = PLK1 (human) polo-box domain binding inhibition; P53350; Plk1 PBD binding of FITC phosphopeptide, fluorescence polarization; Potency, µM, for inactives: max response, negative = inhibition, usual class: inhibitors; 360,000 compounds, 2.8% hits; AID 720504; also: potency is read from the fitted curve at half-maximal effect; series mostly up to about 57 µM; % is scaled to controls: 0 for no effect and ±100 for the full control effect; nearly all actives have a fitted effect of over 65% in size
Target sequence (P53350 whole entry, looked up, the tested form may be a part): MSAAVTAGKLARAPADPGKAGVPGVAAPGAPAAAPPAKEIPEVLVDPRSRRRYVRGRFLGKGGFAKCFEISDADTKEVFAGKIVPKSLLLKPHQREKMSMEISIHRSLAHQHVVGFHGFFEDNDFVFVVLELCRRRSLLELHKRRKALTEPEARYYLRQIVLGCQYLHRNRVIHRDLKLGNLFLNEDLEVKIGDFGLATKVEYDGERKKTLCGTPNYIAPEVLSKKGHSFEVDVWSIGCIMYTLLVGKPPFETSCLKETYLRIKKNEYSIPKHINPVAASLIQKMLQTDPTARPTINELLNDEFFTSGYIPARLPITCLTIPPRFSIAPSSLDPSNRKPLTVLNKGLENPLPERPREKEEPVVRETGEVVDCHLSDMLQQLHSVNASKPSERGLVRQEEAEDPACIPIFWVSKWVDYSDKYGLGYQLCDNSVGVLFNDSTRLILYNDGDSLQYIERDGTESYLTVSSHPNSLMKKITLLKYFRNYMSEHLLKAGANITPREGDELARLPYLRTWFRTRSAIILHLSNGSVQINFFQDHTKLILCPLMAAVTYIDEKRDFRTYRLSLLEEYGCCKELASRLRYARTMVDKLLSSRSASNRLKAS
G9a inh = G9a (human) methyltransferase inhibition | Potency, µM (doses to about 102 µM), for inactives: top-dose activity, negative = inhibition, most hits filed as inhibitors | 350,000 compounds, 8.8% hits | Q96KQ7 | G9a H3K9 monomethylation, AlphaScreen, 2 h; also: potency is read from the fitted curve at half-maximal effect; % is scaled to controls: 0 for no effect and ±100 for the full control effect; nearly all actives have a fitted effect of over 75% in size
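Signal arises when biotinylated H3K9 peptide, once monomethylated, bridges streptavidin donor and antibody-captured acceptor beads. Enzyme at 20 nM was preincubated 15 min with test compounds; peptide 500 nM and SAM 20 uM then reacted for 2 h.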
HP1b chromo inh = inhibitors of HP1-beta chromodomain binding to methylated histone tails; 390,000 compounds, 0.56% hits; Potency, µM (series often up to 114 µM), for the others: top-dose activity change, negative = inhibition, hits mostly inhibitors; AlphaScreen HP1-beta / biotin-H3K9me3 peptide binding; P83916; also: potency is read from the fitted curve at half-maximal effect; nearly all actives have a fitted effect of over 70% in size
Target sequence (P83916 whole entry, looked up): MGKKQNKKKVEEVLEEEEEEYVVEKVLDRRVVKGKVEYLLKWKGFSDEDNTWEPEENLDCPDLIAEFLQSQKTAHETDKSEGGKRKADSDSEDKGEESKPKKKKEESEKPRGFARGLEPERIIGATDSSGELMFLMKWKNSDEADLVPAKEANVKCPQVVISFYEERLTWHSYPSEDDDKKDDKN
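AlphaScreen: HP1-beta (50 nM) preformed 30 min with biotin-H3(1-18)K9me3 peptide (50 nM) in PBS pH 7.4, 0.01% Tween-20. Compound added for 30 min at RT, then streptavidin donor/nickel chelate acceptor beads (10 ug/mL) for 30 min.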
Starred values were filed as active, the others as inactive; ? = inconclusive; nt = not tested or not shown; ! = not active in a repeat; [ ] = another dose, or the depositor's remark. Unless noted, calls follow the shape of the dose curve; as a rule, active = well fitted curve in the direction sought with a large enough effect; inconclusive = small, poorly fitted or top-dose-only effect, or another doubt; inactive = no such curve, though single readings can be large; an effect the other way counts as inactive or inconclusive.

SMILES	BAZ2B block	JMJD2A Tudor	PI5P4Ka inh	PLK1 PBD inh	G9a inh	HP1b chromo inh
CC(C)(C)C1CCc2c(sc(NC(=O)c3cccc(Cl)c3)c2C(N)=O)C1 (centres undefined)	5.1%	-8.3%	nt	nt	-33.7%[59 µM]	-3.2%
Cc1ccnc(NC(=O)CCS(=O)(=O)c2ccccc2)c1	-35.9%	-16.1%	-7.6	-5.0%	79.4µM*	-16.8%
Cc1cccc(NC(=O)Cn2nc(-c3ccco3)ccc2=O)c1C	-1.1%	-13.0%	1.8	-1.0%	?	12.8%
CCOc1ccc(CCNC(=O)c2sc3nc4n(c(=O)c3c2C)CCC4)cc1	-36.4%	-11.5%	2.1	-6.5%	18.6%	63.3%
O=S(=O)(Nc1ccc(N2CCCCC2)cc1)c1ccccc1F	50.1µM*	?	-14.4	-8.4%	39.8µM*	?
CC(C)(C)C1C/C(=C/c2ccccn2)C(=O)/C(=C/c2ccccn2)C1 (centres undefined)	?	-10.3%[11.4 µM]	3.3	?	?	15.3%
Cc1cccc([C@@H]2C[C@H]3CN(Cc4cccc(Cl)c4)C(=O)[C@]34CCCN24)n1	-20.8%	-2.1%	-3.6	-4.3%	39.8µM*	18.2%
CC(C)n1c(CN2CCN(C(=O)c3ccco3)CC2)nc2c1c(=O)n(C)c(=O)n2C	-1.1%	-17.0%	-0.1	-10.9%	30.5%	31.2%
CCOC(=O)c1ccc(N2C(=O)c3[nH]nc(-c4ccccc4)c3C2c2ccc(CC)cc2)cc1 (centres undefined)	nt	-31.0%	nt	nt	-27.9%[59 µM]	28.6%
Cc1ccc(OCC(=O)NNC(=O)CSC(=S)N2CCCC2)cc1	-4.3%	-15.9%	-8.9	-10.7%	44.7µM*	29.5%
CSc1nnc(-c2cc[n+](C)cc2)n1CCO	6.3%	89.1µM*	-6.8	-1.6%	7.94µM*	7.2%
O=C(CCc1ccccc1)NC(c1cccs1)c1cc(Cl)c2cccnc2c1O (centres undefined)	-17.8%	-20.7%	6.8	-7.8%	?	31.3%
CCc1ccc(NC(=O)CN2C(=O)c3ccccc3Sc3ccc(C(=O)N4CCCC4)cc32)cc1	-14.8%	-11.5%	nt	nt	-31.0%[59 µM]	2.5%
COc1ccc(C(=O)N2CCC[C@@]3(CCN(c4ccccn4)C3)C2)cc1	nt	nt	nt	nt	-4.3%[12.7 µM]	nt
O=C(Nc1ccc(F)cc1)Nc1csc2ccccc12	0.4%	-9.6%	0.0	-1.2%	?	28.5%
Cc1[nH]c2ccccc2c1C(O)CN1CCN(c2cccc(C(F)(F)F)c2)CC1 (centres undefined)	39.8µM*	56.2µM*	17.3	-8.6%	56.2µM*	?
CC1SC(=NC(=O)c2ccco2)NC1=O (centres undefined)	5.3%	?	nt	-29.8%	50.1µM*	-5.3%
Cc1ccccc1OCc1nc2ccccc2[nH]1	-14.9%	?	-9.7	26.7µM*	17.8%	-24.1%
Cc1ccccc1C(=O)N1CCC(C(=O)Nc2ccccn2)CC1	-6.9%	-11.0%	2.7	-16.6%	11.8%[2.33 µM]	12.8%
CC1(C(=O)NCc2ccccc2Br)CCN1C(=O)Cc1ccc(-c2ccccc2)cc1 (centres undefined)	nt	nt	22.8	-4.2%	nt	nt
CCc1ccc(CN2CCC(n3nccc3NC(=O)Cc3ccccc3)CC2)o1	-18.8%	-20.4%	1.4	-3.4%	4.5%	0.0%
COc1cc(/C=N/N2CCCCC2)cc(OC)c1O	-34.1%	-25.8%	-4.5	?	22.4µM*	-5.0%
CCC(=O)Nc1ccc(OCc2nc3ccccc3s2)cc1	nt	-30.8%	-30.0	16.8µM*	10µM*	-26.2%
O=S(=O)(Nc1ccc(S(=O)(=O)N2CCCCCC2)cc1)c1cccs1	3.5%	-5.0%	nt	-4.8%	7.0%[12.7 µM]	13.9%
COCCOC(=O)C1=C(C)NC(SCC(=O)NC(C)(C)C)=C(C#N)C1c1ccco1 (centres undefined)	-4.3%	89.1µM*	-1.3	-5.8%	-9.4%[59 µM]	27.3%
SMILES	BAZ2B block	JMJD2A Tudor	PI5P4Ka inh	PLK1 PBD inh	G9a inh	HP1b chromo inh
CCn1c(-c2csc(-c3ccccc3)n2)n[nH]c1=S	-31.9%	-27.6%	-6.9	-16.5%	1.41µM*	59.8%
COc1ccccc1NS(=O)(=O)c1ccc(O)cc1	1.3%	-16.8%[11.4 µM]	-27.6	3.36µM*	12.2%	?
COc1ccc(OC)c(C2=Nn3c(nnc3-c3ccccc3O)SC2)c1	nt	-12.4%	nt	nt	nt	nt
CCOc1ccc(N2CC(NC(=O)c3ccc(S(=O)(=O)N4CCCCC4)cc3)CC2=O)cc1 (centres undefined)	-4.1%	-21.4%	nt	nt	-4.6%[59 µM]	5.3%
O=C(N/N=C/c1cccc([N+](=O)[O-])c1)c1nc2ccccc2c(=O)[nH]1	-20.0%	-2.7%	-1.9	3.1%	-45.5%	14.6%
Oc1cccc(C=Nc2cccc3ccccc23)c1O	44.7µM*	14.1µM*	-90.3*	-11.4%	nt	?
N#Cc1ccc(CSc2nnc(Cc3cccs3)n2Cc2ccco2)cc1	50.1µM*	?	?	-24.8%	?	-6.5%
Cc1ccc(S(=O)(=O)c2nc(-c3ccccc3Cl)oc2N2CCN(C)CC2)cc1	nt	50.1µM*	-4.6	-3.5%	nt	?
COc1ccccc1NS(=O)(=O)c1cc(NC(=O)c2cccs2)ccc1N1CCCCC1	-20.7%	-19.3%	1.4	-6.6%	-11.6%[59 µM]	-6.0%
COc1ccc(N2CCN(C(=O)Cc3coc4ccc(C)cc34)CC2)cc1	39.8µM*	?	nt	nt	15.8µM*	?
CC(C)COCC1CC2(CC(C)(c3csc(N)n3)OC2=O)C(=O)O1 (centres undefined)	-1.7%	-12.0%	-5.5	-5.3%	-9.5%[59 µM]	5.1%
O=C(NN=Cc1c[nH]c2ccccc12)NN=Cc1c[nH]c2ccccc12	nt	nt	-88.6*	2.8%	nt	nt
O=C1CCCC2=C1C1(CCCC1)N=C(Nc1nc3cc(Br)ccc3o1)N2	nt	-23.4%	nt	nt	nt	nt
O=C(CS(=O)(=O)c1cn(CC(=O)N2CCCC2)c2ccccc12)Nc1ccccc1	-7.6%	-1.4%	-0.9	-5.0%	25.7%	34.9%
O=C(Cn1nc(-c2ccc(Cl)cc2)ccc1=O)NCCc1ccccc1	2.8%	0.0%	nt	nt	10.0%[59 µM]	53.8%
O=C(Cn1nc2ccccc2n1)N/N=C/c1cc([N+](=O)[O-])ccc1O	11.2µM*	?	?	7.52µM*	?	-9.5%
COC(=O)N/N=C/c1c(C)c(C(=O)c2ccc(F)cc2)n2ccccc12	5.1%	-12.9%	2.4	6.8%	14.6%[59 µM]	18.1%
CCCN1CNc2c(c(=O)[nH]c(=S)n2CCc2ccc(C)cc2C)C1	nt	-13.6%	nt	nt	nt	33.1%
Cc1ccc(OCC(=O)Nc2ccc(S(=O)(=O)N3CCN(C)CC3)cc2)cc1	-37.1%	-13.0%	-1.3	-6.1%	11.2µM*	52.5%

Screening results deposited in PubChem by National Center for Advancing Translational Sciences (NCATS).
